Source: the supplement of paper PMC3334620
Over roughly 33,000 sequences, “E-score (-0.5 to 0.5)” has its median near -0.036; the highest 2% begin near 0.37. The sample as a whole holds a higher share of the highest values than the screen did.

What follows are sequences tested against T1, Yer064c (UniProt P40041) (assay: PBM E-score (8-mer binding enrichment) (E-score (-0.5 to 0.5)); higher = stronger / more preferred TF binding). Settings: protein concentration: 200 nM; construct: GST-full length.
T1 sequence: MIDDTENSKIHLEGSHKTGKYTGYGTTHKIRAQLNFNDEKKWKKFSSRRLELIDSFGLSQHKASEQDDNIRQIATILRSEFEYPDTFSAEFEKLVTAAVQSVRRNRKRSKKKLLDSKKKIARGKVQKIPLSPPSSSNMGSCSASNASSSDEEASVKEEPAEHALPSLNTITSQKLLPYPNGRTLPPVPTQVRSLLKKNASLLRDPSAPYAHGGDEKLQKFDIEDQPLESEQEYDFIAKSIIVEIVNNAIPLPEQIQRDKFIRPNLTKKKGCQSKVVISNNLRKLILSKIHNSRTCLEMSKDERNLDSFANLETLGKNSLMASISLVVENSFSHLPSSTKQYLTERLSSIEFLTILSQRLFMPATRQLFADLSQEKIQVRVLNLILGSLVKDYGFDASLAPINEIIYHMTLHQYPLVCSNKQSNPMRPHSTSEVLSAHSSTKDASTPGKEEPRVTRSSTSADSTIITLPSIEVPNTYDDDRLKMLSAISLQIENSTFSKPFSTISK
Procedure: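 Universal 'all 10-mer' protein binding microarrays (Agilent AMADID 015681) probed with GST-tagged S. cerevisiae TFs (full-length or DBD) made by in vitro transcription/translation (PURExpress), about 100-200 nM. Bound TF was detected with fluorescent anti-GST. Each ungapped 8-mer (which stands for itself and its reverse complement) is scored by the PBM enrichment score (E-score), a modified Wilcoxon-Mann-Whitney statistic from -0.5 to +0.5, computed with the Universal PBM Analysis Suite. Scale: above 0.35 generally sequence-specific binding.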

Sequence	PBM E-score
ACAATCAC	0.351
TGTCCTAA	-0.0793
ATGACTGG	0.409
ATGCGAAG	-0.0967
TGAAGCCA	0.114
ACGAGTCT	0.312
AATCATTA	0.397
AGGTGAGC	-0.00638
AACAGTCT	0.204
AAGACTGA	0.347
AAGTTTCT	0.0369
AAAGTCGT	0.258
CAACTCCC	-0.15
CCTTTACC	-0.149
CTTTAGAC	0.108
AAAGTCAC	0.411
AGAGTCAG	0.457
ATTAGTCC	0.373
CTGGCATA	-0.0817
CCCATCTA	-0.0727
GCCGTGCC	-0.24
AGCCGGCA	-0.176
AGTAAGAT	0.0659
AATTAGTC	0.446
ATTTTGCG	0.00719

Sequence	PBM E-score
CTAGTAGA	0.0545
GATGATCA	0.323
CCTTAGCG	0.0566
TAGAGTGA	0.171
AAAAGACA	-0.0266
AGAGAGTA	0.121
CCTAGTCG	0.263
TCGAGCCA	-0.00283
AGACACCG	0.11
CGTCACAG	-0.031
GTAGTCCA	0.262
CTTGACCA	0.0717
AGCCACTC	0.0575
ACTCAAGG	0.29
CTCGGTGA	0.137
GACTACTC	0.427
CGACTCCG	0.332
GAAAGTTA	0.137
ATGGCTCA	0.422
CTCCGTGC	-0.156
AGTCATGC	0.487
CGACTCCA	0.378
TAAAGTCA	0.413
ATTTAATC	0.366
AAGCAGCA	-0.264

Sequence	PBM E-score
AAAGTCCA	0.0185
CCATAGTA	0.0975
ACGTAGTC	0.39
CAGACTCG	0.218
CCTCAGTC	0.326
CAAACAGA	0.0255
CCGATTAC	-0.132
CATCAGTC	0.321
ATCGCTGA	0.0828
GAGAATTA	-0.167
AGACTCTA	0.267
CCATATGA	0.0961
AAGACTGG	0.1
ACCGCGGG	0.0814
CACCGTAC	-0.0293
CAGACTGC	0.0507
CAAACGCA	-0.0486
ATTAGTTA	0.153
CAAGAGTG	-0.108
TATTCCAA	-0.0766
GTCACAGA	0.237
ACTCGTAG	0.218
AGAGTCAT	0.492
AATGCGTA	0.00743
CAGAAGTC	0.293

Sequence	PBM E-score
AGGTGAAA	0.0659
AGTAATCC	0.0831
GTAGTAAC	0.0921
AAGACACG	-0.0488
ACAAGACG	-0.027
AGCGCATC	-0.0879
GCAGATGC	-0.257
TACTAGGA	0.0896
GACTCATC	0.478
AAAAGTCA	0.374
GACTCTCA	0.418
ATTCAGGG	0.0298
GAGTACTC	0.381
AGCGACGG	-0.139
AAATGACG	0.0769
CGGTCATA	-0.0954
AGACTCGC	0.336
CAGTCATA	0.448
GAATCATC	0.48
CTTCTGCC	-0.225
TAGTCGGA	0.288
TAGAGAGA	0.0957
CTCGAGTA	0.109
ACAAAACT	-0.0935
CAAGCCGG	-0.108

Sequence	PBM E-score
ATAATCAT	0.45
AGGAGTTG	-0.0388
TAAAGTAA	0.049
CCAGAATC	0.0913
ACTCAGTG	0.251
TCCCAGCA	-0.0166
ACGATTGA	0.216
GAAGACTC	0.446
AGGAGTCA	0.486
AAATGACT	0.475
ACTTTCTG	0.208
ACGAACGT	-0.129
CCGTTATC	0.0125
CTGACTGC	0.348
CTGAGAGA	-0.0026
TAGACTAA	0.3
ATTGACTG	0.275
GATCACAC	0.178
GGAGACTA	0.375
AATCAACG	0.308
AAGTACTC	0.282
CTAATCGC	0.128
ACAAGTCT	0.0793
ACAATTAA	0.144
CACCTAGG	0.0188

Sequence	PBM E-score
CACGACTG	0.238
CGTAGTCC	0.262
GATGGCTA	0.359
ACGCGAGC	-0.0659
AAGTCGCC	0.222
CAGTGGTC	0.0376
ACTCAACG	0.288
CGTTTCGC	-0.125
CATGAGCC	0.247
AGACCAAA	0.0161
ACCCTGAC	0.158
AATGTGTA	0.222
CACGACTC	0.437
GGCATACA	-0.226
GCAAGTCA	0.361
CGAGAGAC	0.0137
ATTAGTCA	0.484
CGCAATCA	0.302
CGTCAAAA	-0.0525
AACTAAGC	0.0808
AATGATGA	0.289
CATCTCGG	0.181
ATATCCAC	-0.0172
AAGAGTTG	0.0206
GAGATGAC	0.367

Sequence	PBM E-score
ACGCGTGC	-0.0231
GAGGTAAA	0.122
GACTCTTA	0.428
CCTGGCAC	-0.304
GACTACAA	0.402
AAGTGCAG	0.0456
AGTAATCA	0.415
ATGGGGAC	-0.14
AATCACAC	0.39
AACGTGGC	-0.0783
GGAACTGA	-0.00126
AAGACTTG	0.165
GACTAGCA	0.374
CTTGGGAA	0.0531
CTGAGTGC	-0.0835
ACGCCGCT	-0.119
AGAGTCTA	0.158
ATGACTAG	0.48
ATAGGCAG	-0.0153
AGTGATTA	0.4
AATAGGCT	-0.0339
CGGTTGAC	0.0774
AATGAGTA	0.389
CCCCACCC	-0.0582
GCCTAGGC	-0.179

Sequence	PBM E-score
CATCTCGC	0.0122
CCATGCCA	-0.113
ATTCACAG	0.078
GTGTCGAA	-0.00343
AGGATGAT	0.281
GCGATCCA	-0.145
ATGACCGA	-0.0163
AATGGGGA	-0.288
CTCGAGTC	0.37
AGCCGAGA	0.0772
CTCCTCGA	0.0215
GTTCAGAA	0.00278
TGCCAGCA	-0.0413
CAAGTCAC	0.36
CGGGAGTA	-0.0367
CTCAACCA	0.152
GGATTACA	0.0898
TAATGCTA	0.15
AATCAAGA	0.235
CACTCGTA	-0.0316
ATGTCATA	0.013
CGCACAAG	0.0388
GCACTGAC	0.131
ATGACTGC	0.467
AGACTCTC	0.334

Sequence	PBM E-score
AATCACAT	0.398
ATATAGTC	0.403
CCTGGAAG	-0.1
ATGATTGA	0.423
AAAATATA	0.102
CCGGGGGC	-0.128
AGGATTCA	0.24
ACTCAACT	0.337
CTAGTCAA	0.383
GAGAATCA	0.392
CACTATAC	-0.184
CAATCACC	0.343
CACTCGAA	0.212
GAGTCTCC	0.419
GCTGACTA	0.467
CCGTCTCA	0.0264
CAGGCATG	-0.133
CATCATGC	0.0857
ATGACCGG	-0.128
